Six1-Eya2 blk: qHTS Assay for Inhibitors of the Six1/Eya2 Interaction. Homeobox protein SIX1 (Homo sapiens) + Protein phosphatase EYA2 (Homo sapiens), …. AlphaScreen GST-Six1/His-Eya2 binding, biochemical; active compounds read low. activity change, % (concentration not given with the values). actives 0.56% (n = 360,000). AID 651725, 2012; in the data active = activity change below about -65%; inconclusive = mostly about -30% to -63%
Target sequence (O00167 whole entry, looked up): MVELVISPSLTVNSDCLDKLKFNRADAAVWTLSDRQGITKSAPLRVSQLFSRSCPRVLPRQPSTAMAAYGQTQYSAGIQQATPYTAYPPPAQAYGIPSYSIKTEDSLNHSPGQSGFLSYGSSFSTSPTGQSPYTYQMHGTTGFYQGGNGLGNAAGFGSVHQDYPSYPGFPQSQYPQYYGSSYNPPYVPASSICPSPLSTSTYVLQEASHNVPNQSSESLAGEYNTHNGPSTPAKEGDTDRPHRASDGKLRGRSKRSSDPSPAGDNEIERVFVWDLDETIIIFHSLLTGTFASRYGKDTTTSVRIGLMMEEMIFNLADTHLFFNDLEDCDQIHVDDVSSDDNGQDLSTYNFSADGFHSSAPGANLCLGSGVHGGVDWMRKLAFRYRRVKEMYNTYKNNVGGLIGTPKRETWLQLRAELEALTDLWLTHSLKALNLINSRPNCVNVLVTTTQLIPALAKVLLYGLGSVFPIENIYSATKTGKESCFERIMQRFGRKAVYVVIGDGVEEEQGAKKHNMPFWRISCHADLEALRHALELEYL
Target sequence (Q15475 whole entry, looked up): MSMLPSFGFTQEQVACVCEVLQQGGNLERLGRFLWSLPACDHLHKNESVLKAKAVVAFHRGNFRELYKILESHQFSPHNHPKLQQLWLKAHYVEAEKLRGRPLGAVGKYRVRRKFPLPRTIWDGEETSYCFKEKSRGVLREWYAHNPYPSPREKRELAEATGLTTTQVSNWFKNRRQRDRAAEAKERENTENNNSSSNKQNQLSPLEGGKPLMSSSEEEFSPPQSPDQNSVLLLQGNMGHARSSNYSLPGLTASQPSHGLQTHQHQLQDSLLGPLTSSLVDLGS
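AlphaScreen with GST-Six1 and His-Eya2 (5X mix: 250 nM and 500 nM), glutathione donor and nickel acceptor beads; buffer 50 mM Tris pH 8.0, 300 mM NaCl, 1 mM TCEP; 1 h at 37 C in the dark.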
Gal4-VP16 FLuc: VP16 counterscreen qHTS for inhibitors of ROR gamma transcriptional activity; Potency, µM (top dose mostly 53.6 µM), most hits filed as inhibitors; actives 3.5% (n = 310,000); AID 2546, 2010; Drosophila S2 Gal4-VP16 UAS-luciferase, luminescence, 20 h;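 also: Gal4-VP16 expression switched on by copper sulfate through the metallothionein promoter; nearly all actives have a fitted effect of over 50% in size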
RORgamma inh: qHTS for inhibitors of ROR gamma transcriptional activity; Nuclear receptor ROR-gamma (Mus musculus), P51450; Drosophila S2 Gal4-RORgamma UAS-luciferase reporter, 20 h; Potency, µM (series often up to 53.6 µM), hits mostly inhibitors; actives 5.4% (n = 310,000); AID 2551, 2010; also: nearly all actives have a fitted effect of over 60% in size
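Schneider cells (Drosophila), stable Gal4 DBD–ROR gamma + UAS-luc; 1 hr cmpd preincubation; Cu2+ induction 700 uM final; 20 hr ambient; luminescence.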
PKM2 act: qHTS Assay for Activators of Human Muscle isoform 2 Pyruvate Kinase; actives 0.34% (n = 260,000); Pyruvate kinase PKM (Homo sapiens), P14618; purified PKM2, Kinase-Glo ATP luminescence, activation; response scale: 0% is enzyme alone, no compound; Potency, µM (series often up to 57.5 µM), hits mostly activators; also: nearly all actives have a fitted effect of over 55% in size
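hPK-M2, >95% pure; 0.1 mM ADP / 0.5 mM PEP final; imidazole pH7.2 buffer w/ 7 mM MgCl2, 50 mM KCl; 1 h RT; Kinase-Glo lum. Intermediate enzyme activity for dual inhibitor/activator qHTS.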
CtBP-E1A inh: qHTS Assay for Inhibitors of the CtBP/E1A Interaction. CtBP / adenovirus E1A interaction (AlphaScreen). AID 651724, 2012. AlphaScreen GST-E1A/His-CtBP binding, 1536-well; active compounds read low. actives 0.49% (n = 340,000). activity change, % (no concentration beside the values); in the data active = activity change below about -65%; inconclusive = mostly about -30% to -63%
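Protein mix (5X: 125 nM each GST-E1A, His-CtBP) was incubated with pinned compound 2 h at 37 deg C in dark, in 50 mM Tris pH 8.0 buffer with 300 mM NaCl. Glutathione donor and nickel acceptor beads followed; AlphaScreen signal read after 1 h.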
A number is an active result; – = inactive; ? = inconclusive; · = no result shown; ! = a repeat was not active; [ ] = remark or other dose. Most compounds without a hit are left out; they make up all but 5.6% or so of the library. Unless noted, calls follow the shape of the dose curve; as a rule, active = well fitted curve in the direction sought with a large enough effect; inconclusive = small, poorly fitted or top-dose-only effect, or another doubt; inactive = no such curve, though single readings can be large; an effect the other way counts as inactive or inconclusive.

SMILES	Six1-Eya2 blk	Gal4-VP16 FLuc	RORgamma inh	PKM2 act	CtBP-E1A inh
Cc1ccc(-n2nc3c(c2NC(=O)c2ccco2)CS(=O)C3)cc1 (stereo not drawn)	–	–	–	–	–
COc1cc(CNCc2ccccn2)ccc1OCc1c(Cl)cccc1Cl	?	20µM	14µM	–	?
Clc1ccc(Cn2cccn2)cn1	–	–	–	–	–
CCN1CCN(c2cc(C)c3cc(NC(=S)N4CCN(c5ccccc5F)CC4)ccc3n2)CC1	–	?	13µM	–	–
Cc1ccc(CNC(=O)C(C)C2Sc3ccccc3NC2=O)cc1 (stereo not drawn)	–	–	–	–	–
O=C(NC(=S)Nc1ccc(NC(=O)c2ccccc2)cc1)c1ccc(F)cc1	–	–	–	·	–
CC(C)Nc1nc(NNc2nc(Cl)nc(NC(C)(C)C)n2)nc(NC(C)C)n1	–	1.8µM	0.4µM	–	·
Cc1nn(CC#N)c(=O)n1-c1ccccc1F	–	–	10µM	–	–
COc1ccc(C2CC3(CC(C)(C)NC(=O)N3)Oc3cc(O)ccc32)cc1 (stereo not drawn)	–	–	?	–	–
CCOC(=O)c1csc(NC(=O)c2ccc(S(=O)(=O)N(C)C)cc2)n1	–	–	–	–	–
N#CC(C#N)=C1C=CC=CN1/C(=C\c1ccco1)C(=O)c1ccc(Br)cc1	–	1.26µM	3.55µM	–	–
CCCOC(=O)c1ccc(Oc2c(-c3ccc(OC)cc3O)n[nH]c2C)cc1	–	?	7.08µM	–	–
CC(C)(C)OC(=O)NCCc1nnc(SCc2ccccc2Cl)o1	–	–	–	–	–
CCc1ccccc1NC(=S)N(Cc1ccco1)C(C)c1cccs1 (stereo not drawn)	–	–[10 µM]	11µM	–	–
Cc1ccoc1C(=O)Nc1ccc(CC(=O)O)cc1	–	?	0.501µM	–	–
CCc1ccc(NC(=O)CSc2nc3ccccc3nc2N2CCCC2)cc1	–	–	–	–	–
CC(OC(=O)Cc1c[nH]c2ccccc12)C(=O)Nc1ccc(S(N)(=O)=O)cc1 (stereo not drawn)	–	·	·	·	–
Cc1cc(C)cc(NC(=S)N(CCN2CCCCC2)Cc2ccco2)c1	–	–[10 µM]	10µM	–	–
O=C(Nc1nccs1)c1cc2c(s1)CCCCC2	–	7.94µM	–	–	–
CC1CCN(C(=O)c2cc3c(ccc4ccccc43)o2)CC1	–	10µM	4.47µM	·	–
CC(C)(C)c1ccc(OCC(=O)N/N=C/c2cc(Br)ccc2OC(=O)c2ccco2)cc1	–	1.3µM	0.25µM	–	–
Clc1ccccc1/C=N/NC1=Nc2cccc3cccc1c23	–	?	0.282µM	–	–
CCCc1cc(Nc2ccccc2OCC)n2ncnc2n1	–	?	11.2µM	–	–
COc1ccc(OC)c(CC(NC(C)=O)C(=O)NC2CCN(c3nc(OC)nc(OC)n3)CC2)c1 (stereo not drawn)	–	–	–	–	–
COc1nccnc1NS(=O)(=O)c1ccc(NCc2cc(Br)ccc2O)cc1	-77	–	–	–	-73
SMILES	Six1-Eya2 blk	Gal4-VP16 FLuc	RORgamma inh	PKM2 act	CtBP-E1A inh
COc1ccccc1-n1cc(-c2ccccc2)[nH]c1=S	–	20µM	3.98µM	·	·
NC(=O)CC(NC(=S)NCc1ccccc1)C(=O)O (stereo not drawn)	–	?	?	–	–
O=[N+]([O-])c1ccc(C2Oc3ccccc3C3CC(c4ccccc4)=NN32)s1 (stereo not drawn)	·	?	11.2µM	–	·
CC(C)c1ccc(-c2nc3ccccc3s2)cc1	–	2µM	?	–	–
O=C1NCC(Nc2ccccc2Cl)C(=O)N1 (stereo not drawn)	–	·	·	·	–
CC(C)C[C@H](N)c1nnc(S(=O)(=O)Cc2ccc(F)cc2)o1	–	14.1µM	–	10µM	–
CCc1ccccc1NC(=O)c1cc(S(=O)(=O)N2CCc3ccccc32)cn1C	–	–	–	–	–
NS(=O)(=O)c1ccc(CCNC(=O)NC2(C(F)(F)F)Oc3ccccc3O2)cc1	–	?	11µM	–	–
COc1ccc([N+](=O)[O-])cc1N(CC(O)CN1C(=O)NC(C)(C)C1=O)S(=O)(=O)c1ccccc1 (stereo not drawn)	–	–	–	–	–
COc1ccc(S(=O)(=O)NC(=O)C2(C)CCN2C(=O)C(C)(C)c2ccccc2)cc1 (stereo not drawn)	–	·	·	·	–
CCc1sc(C(=O)Nc2nc(-c3ccccn3)cs2)cc1C	-67.5	·	·	·	-89.7
O=C(N/N=C/c1cc(Br)c(Br)o1)C(O)c1ccccc1 (stereo not drawn)	–	–	–	–	–
c1ccc(-c2csc3ncnc(NCC4COc5ccccc5O4)c23)cc1 (stereo not drawn)	–	0.89µM	7.1µM	–	–
O=C1c2c(O)ccc(O)c2C(=O)c2c(NCCNCCO)ccc(NCCNCCO)c21	-84.9!	?	10µM!	·	-81.7
COc1cccc(N2C(=O)/C(=C\c3cccs3)NC2=S)c1	–	?	10µM	–	·
CCNC(=S)Nc1scc(-c2ccccc2)c1C(=O)OCC	–	2.51µM	1.41µM	–	–
CCN(Cc1ccccc1)c1ccc(/C=N/N=C(N)N)cc1	–	?	?	–	–
CC/C(=N\NC(N)=O)c1ccc(OC)c(OC)c1	–	–	–	–	–
O=C(O)/C=C/C(=O)Nc1cccnc1	–	?	–	–	–
COc1cc(C(=O)O/N=C2\C=CC(=O)C=C2C)cc(OC)c1OC	–	4µM	7.1µM	–	–
Cc1cc(Nc2cccc(Cl)c2)nc(NCc2ccccc2)n1	–	16µM	?	–	–
CC1=NN(C(=O)c2ccccc2)C(O)(c2ccc(Br)cc2)C1 (stereo not drawn)	–	?	7.9µM	–	–
COc1ccc(CCNc2nc(-c3ccc(F)cc3)c(CC(=O)O)s2)cc1OC	–	–	–	–	–
CC1CC=CC2C1C(=O)N(Cc1ccccc1)C2c1ccc2ccccc2c1 (stereo not drawn)	·	–	?	·	·
O=C(O)c1ccc(N/N=C/c2ccc(-c3ccccc3)cc2)cc1	–	–	–	–	–
SMILES	Six1-Eya2 blk	Gal4-VP16 FLuc	RORgamma inh	PKM2 act	CtBP-E1A inh
COc1ccc(C(=O)Nc2ccc(NC(=O)Cc3ccccc3)cn2)cc1	–	–	–	–	–
N/C(=N\C(=S)Nc1ccccc1)c1ccccc1	–	?	7.9µM	·	–
C(=C\c1nc2ccccc2[nH]1)/c1ccccc1	–	8.9µM	7.1µM	–	–
C=CCn1c(C)cc(C2=NNC(=NCc3ccccc3)SC2)c1C	–	–[10 µM]	–	–	–
CCCCC/C=C\C/C=C\C=C\[C@@H](O)C/C=C\CCCC(=O)O	·	–	–	·	·
FC(F)(F)c1nc(SCc2ccccc2)n[nH]1	–	·	·	·	–
C/C(=N\N=C(/N)c1nonc1N)c1ccc2c(c1)OCO2	–	–	–	–	·
COc1ccc(CC2=CC(=O)c3ccccc3C2=O)cc1	–	10µM	7.1µM	–	·

Screens from PubChem BioAssay.
